Test [1] is described as follows: compounds binding Alexa647 anti-His antibody – biochemical, small-molecule microarray, 635 nm fluorescence, artefact control for SMM control protein annotation, primary screen (AID 1128).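 Note: score merges feature fluorescence with signal-to-noise for each printed compound spot.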 Particulars: higher = more signal.
Test [2] relates to Human papillomavirus type 1a E7 protein (residues 1-88). Kind of test: HPV1a E7 small-molecule binders, primary screen, biochemical, small-molecule microarray, residues 1-88, 635 nm (AID 1129). Particulars: small-molecule microarray binding, fluorescence 635 nm; higher = more signal.
Test [3] addresses Focal adhesion kinase 1 (Homo sapiens) (UniProt Q05397). Kind of test: PTK2 protein binding on printed compound slides – biochemical, small-molecule microarray, 635/667 nm fluorescence, BSA, DTT, primary screen (AID 1130).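 Note: composite of spot emission at 667 nm and signal to noise over triplicate slides.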 Particulars: 635 nm fluorescence, higher = more signal.
For test [4], the system named is Fibrinogen (Alexa647-labelled). Kind of test: Alexa647-fibrinogen binding to printed small molecules – biochemical, small-molecule microarray, 635/667 nm fluorescence, artefact control for SMM control-protein annotation, profiling panel (AID 1131).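 Note: z-score merges 667 nm fluorescence with per-spot signal-to-noise over triplicate slides.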 The note with it: fibrinogen-A647 binding fluorescence, higher = more signal.
The target in test [5] is Follistatin (Homo sapiens) (UniProt P19883). Kind of test: FST protein binding to printed compounds – biochemical, small-molecule microarray, 635/667 nm fluorescence, primary screen (AID 1132). Particulars: 635 nm fluorescence, higher = more signal.
Sequence of Follistatin (Homo sapiens) (P19883 whole entry, looked up): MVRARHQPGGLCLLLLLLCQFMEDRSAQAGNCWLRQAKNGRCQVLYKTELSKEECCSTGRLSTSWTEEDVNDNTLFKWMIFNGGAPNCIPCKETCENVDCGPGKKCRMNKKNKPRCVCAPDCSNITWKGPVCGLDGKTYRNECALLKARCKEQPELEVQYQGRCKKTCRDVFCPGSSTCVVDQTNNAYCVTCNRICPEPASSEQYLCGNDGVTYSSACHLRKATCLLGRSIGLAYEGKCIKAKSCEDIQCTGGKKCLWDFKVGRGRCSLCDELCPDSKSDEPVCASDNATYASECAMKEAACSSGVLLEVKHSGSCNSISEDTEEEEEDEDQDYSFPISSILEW
Test [6] concerns the target Fibroblast growth factor 2 (Homo sapiens) (UniProt P09038). The test is described as follows: basic fibroblast growth factor binding to printed compounds – biochemical, small-molecule microarray, 635/667 nm fluorescence, primary screen (AID 1133). Particulars: FGF2, fluorescence 635/667, higher = more signal.
Test [7] is described as follows: JC-1 mitochondrial potential readout, lung cancer cells – cell-based, A549, JC-1 fluorescence, basal, 24 h, 100 nL, profiling panel (AID 1138).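 Note: A549 lung adenocarcinoma cells under basal conditions with no added stimulus; test concentration not given here.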 Particulars: higher = more signal.
For a further test, the system named is Lefty1. The test is described as follows: Lefty1 protein binding to printed compounds – biochemical, small-molecule microarray, 635/667 nm fluorescence, primary screen (AID 1139). Particulars: fluorescence 635/667, higher = more signal.
Test [8] concerns wheat germ agglutinin (Triticum aestivum), Alexa647-labelled. Kind of test: Alexa647-WGA lectin binding to printed small molecules – biochemical, small-molecule microarray, 635/667 nm fluorescence, artefact control for SMM control-protein annotation, profiling panel (AID 1140).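 Note: score merges 667 nm feature emission with signal to noise over triplicate slides.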 The note with it: WGA-A647 binding, 635 nm fluorescence, higher = more signal.
Test [9] has as its target Luciferin 4-monooxygenase (Photinus pyralis) (UniProt P08659). The test is described as follows: inhibition of purified Photinus pyralis luciferase – biochemical, luminescence, purified enzyme, 2006 set, primary screen (AID 1141).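 Note: cell-free assay with purified firefly luciferase at 100 ng per well in PBS; test concentration not given here.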 Particulars: purified firefly luciferase, SteadyGlo luminescence, 30 min; higher = more signal, called active from +8 up or from −8 down.
For test [10], the system named is Wnt5a (protein binding on small-molecule microarray). The test is described as follows: small molecules binding Wnt5a protein – biophysical, small-molecule microarray, 635/667 nm fluorescence, primary screen (AID 1142).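 Note: fluorescence read at 667 nm with signal to noise per printed feature.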 Particulars: 635 nm fluorescence, higher = more signal.
Test [11] is described as follows: ATP-based viability of Huh7 replicon cells – cell-based, CellTiter-Glo luminescence, basal, 48 h, cytotoxicity control for HCV replication inhibitor project, primary screen (AID 1143).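 Note: Huh7 hepatoma cells carrying a hepatitis C replication reporter with no stimulus; test concentration not given here.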 The note with it: higher = more signal, called active from +8 up or from −8 down.
Test [12] can be described thus: Pseudomonas biofilm growth suppression – PAO1 strain, BacTiter-Glo luminescence, LB-PBS, primary screen (AID 1144). The note with it: P. aeruginosa PAO1 biofilm, 12 h, higher = more signal.
The nature of test [13]: basal CRE-LacZ reporter activity in PC12 – cell-based, unstimulated, primary screen (AID 1145). The note with it: no forskolin, luminescence, 4.5 h, higher = more signal, called active from +8 up or from −8 down.
Test [14] can be described thus: forskolin-driven CRE-LacZ activity in PC12 – cell-based, CRE-LacZ reporter, forskolin-stimulated, primary screen (AID 1146).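 Note: PC12 cells with 6xCRE LacZ reporter stimulated by forskolin 10 µM; beta-galactosidase reporter signal reflecting CREB driven transcription.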 The note with it: luminescence, 4.5 h, higher = more signal, called active from +8 up or from −8 down.
Test [15] deals with Streptavidin (Streptomyces avidinii) (UniProt P22629). Kind of test: compounds binding control protein streptavidin – biophysical, small-molecule microarray, 635/667 nm fluorescence, artefact control for SMM compound annotation, primary screen (AID 1147).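 Note: signal reflects streptavidin binding to arrayed compounds as a control protein.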 Particulars: higher = more signal.
Sequence of Streptavidin (Streptomyces avidinii) (P22629 whole entry, looked up): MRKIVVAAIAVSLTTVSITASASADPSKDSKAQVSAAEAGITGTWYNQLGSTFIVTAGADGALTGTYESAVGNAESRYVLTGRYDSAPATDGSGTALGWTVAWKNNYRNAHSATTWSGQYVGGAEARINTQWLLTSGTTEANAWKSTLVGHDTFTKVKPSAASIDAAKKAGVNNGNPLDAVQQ
Test [16] can be described thus: probe aInhba binding on compound microarray – biochemical, small-molecule microarray, 635/667 nm fluorescence, primary screen (AID 1148).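 Note: score merges 667nm spot fluorescence with signal-to-noise for antibody binding to printed compounds.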 The note with it: higher = more signal.
The target in test [17] is Torsin-1A (Homo sapiens) (UniProt O14656). The test is described as follows: TOR1A wild-type binding on microarray – cell lysate, small-molecule microarray, lysate, 635/667 nm, primary screen (AID 1149). The note with it: COS7 hTOR1A-WT lysate, 635 nm fluorescence, higher = more signal.
Sequence of Torsin-1A (Homo sapiens) (O14656 whole entry, looked up): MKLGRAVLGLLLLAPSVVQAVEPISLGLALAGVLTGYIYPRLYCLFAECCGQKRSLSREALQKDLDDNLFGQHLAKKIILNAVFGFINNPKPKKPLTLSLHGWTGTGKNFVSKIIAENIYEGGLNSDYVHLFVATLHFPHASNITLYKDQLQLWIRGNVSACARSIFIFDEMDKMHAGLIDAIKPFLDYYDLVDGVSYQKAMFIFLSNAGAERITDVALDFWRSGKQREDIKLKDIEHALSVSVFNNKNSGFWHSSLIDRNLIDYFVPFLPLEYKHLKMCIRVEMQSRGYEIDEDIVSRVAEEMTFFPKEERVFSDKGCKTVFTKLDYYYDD
For test [18] the target is unchanged. The test is described as follows: torsin A mutant lysate binding on microarrays – cell lysate, small-molecule microarray, COS7 lysate, 635/667 nm fluorescence, primary screen (AID 1150).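 Note: score pools 667 nm emission and signal to noise measuring lysate protein binding.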 The note with it: COS7 hTOR1A mutant lysate, 635 nm fluorescence, higher = more signal.
In test [19] the test system is Sonic hedgehog protein (Shh). The test is described as follows: Sonic hedgehog microarray binding compounds – biochemical, small-molecule microarray, 635/667 nm fluorescence, primary screen (AID 1151).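 Note: Shh protein binding to compounds spotted on small-molecule microarray slides; score combines spot fluorescence intensity with signal-to-noise across triplicate slides.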 Particulars: 635 nm fluorescence, higher = more signal.

Results on four compounds are retold here after PubChem BioAssay.

Values joined by “and” are separate entries in the source; they are usually repeats but may differ in a detail not shown here. Equal values may be shown once. Active and inactive are the calls of the source. Unless noted, the rule behind the calls is not given here.

Sequence of Focal adhesion kinase 1 (Homo sapiens) (Q05397 whole entry, looked up): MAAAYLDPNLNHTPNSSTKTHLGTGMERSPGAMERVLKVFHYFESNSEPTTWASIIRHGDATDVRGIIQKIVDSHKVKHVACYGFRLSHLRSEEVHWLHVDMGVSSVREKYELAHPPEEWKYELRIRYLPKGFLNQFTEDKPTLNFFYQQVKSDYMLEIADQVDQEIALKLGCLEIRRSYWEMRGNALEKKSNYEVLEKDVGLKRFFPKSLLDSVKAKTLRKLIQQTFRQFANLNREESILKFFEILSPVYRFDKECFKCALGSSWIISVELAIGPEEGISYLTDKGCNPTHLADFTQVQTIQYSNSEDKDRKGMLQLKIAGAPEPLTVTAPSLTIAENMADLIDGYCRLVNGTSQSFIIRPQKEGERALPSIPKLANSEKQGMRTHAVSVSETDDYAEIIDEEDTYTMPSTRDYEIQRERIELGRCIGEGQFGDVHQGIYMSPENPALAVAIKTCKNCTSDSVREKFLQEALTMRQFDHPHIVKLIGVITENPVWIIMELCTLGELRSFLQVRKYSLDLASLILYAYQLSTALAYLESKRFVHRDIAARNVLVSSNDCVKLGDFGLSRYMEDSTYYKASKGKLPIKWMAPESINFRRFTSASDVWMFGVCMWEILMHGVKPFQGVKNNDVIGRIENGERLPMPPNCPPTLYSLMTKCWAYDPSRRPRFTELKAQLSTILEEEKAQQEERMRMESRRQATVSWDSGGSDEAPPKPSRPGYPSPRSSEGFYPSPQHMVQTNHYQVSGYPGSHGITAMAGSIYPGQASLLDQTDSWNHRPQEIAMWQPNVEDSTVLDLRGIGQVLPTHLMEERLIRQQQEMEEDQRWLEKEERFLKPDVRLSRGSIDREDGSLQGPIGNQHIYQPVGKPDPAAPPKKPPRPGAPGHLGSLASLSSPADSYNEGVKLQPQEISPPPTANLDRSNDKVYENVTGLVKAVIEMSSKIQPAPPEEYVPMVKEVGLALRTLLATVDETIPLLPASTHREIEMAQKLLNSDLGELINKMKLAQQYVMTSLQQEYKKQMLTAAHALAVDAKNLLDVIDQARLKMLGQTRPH
Sequence of Luciferin 4-monooxygenase (Photinus pyralis) (P08659 whole entry, looked up): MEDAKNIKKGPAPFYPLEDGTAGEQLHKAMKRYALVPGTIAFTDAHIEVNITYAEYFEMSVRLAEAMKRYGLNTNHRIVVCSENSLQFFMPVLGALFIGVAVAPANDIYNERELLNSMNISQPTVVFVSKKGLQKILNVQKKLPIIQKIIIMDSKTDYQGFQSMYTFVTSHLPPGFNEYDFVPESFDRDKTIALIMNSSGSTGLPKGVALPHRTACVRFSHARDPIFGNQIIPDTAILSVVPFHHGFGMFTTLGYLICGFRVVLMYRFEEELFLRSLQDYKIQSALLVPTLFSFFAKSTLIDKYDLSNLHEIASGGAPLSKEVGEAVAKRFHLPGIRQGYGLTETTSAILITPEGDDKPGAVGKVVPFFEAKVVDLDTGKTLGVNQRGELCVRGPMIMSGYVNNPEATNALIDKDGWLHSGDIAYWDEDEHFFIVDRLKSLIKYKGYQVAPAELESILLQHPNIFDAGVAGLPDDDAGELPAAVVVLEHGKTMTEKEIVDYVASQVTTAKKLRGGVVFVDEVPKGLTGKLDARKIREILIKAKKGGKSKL
Sequence of Fibroblast growth factor 2 (Homo sapiens) (P09038 whole entry, looked up): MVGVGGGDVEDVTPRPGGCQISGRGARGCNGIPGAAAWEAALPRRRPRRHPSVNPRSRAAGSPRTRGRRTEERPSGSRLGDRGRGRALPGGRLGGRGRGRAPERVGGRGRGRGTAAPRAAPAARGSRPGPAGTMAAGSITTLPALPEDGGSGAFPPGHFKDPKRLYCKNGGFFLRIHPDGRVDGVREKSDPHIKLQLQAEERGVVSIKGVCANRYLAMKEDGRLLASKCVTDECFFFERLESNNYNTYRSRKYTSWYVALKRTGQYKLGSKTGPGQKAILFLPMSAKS

In the case of `CC[C@@H]1C(Sc2ccccc2)C(C(=O)O)[C@H](c2ccc(C)cc2)N1S(=O)(=O)c1ccc(C)cc1` (stereo not given in full), the composite z-score in [1] is 1.81 and 0.489; in test [2], 1.25 and 1.17; in test [3], 0.994 and 0.704; in test [4], 1.03; in test [5], 0.427 and 0.634; in test [6], -0.375 and -0.193. Besides, the composite z-score in the test with Lefty1 was -0.642 and 0.533; in test [8] it was 0.707 and 0.804; in test [10], 0.142 and 0.0997; in test [15] it was 1.46 and 1.59; in test [16], -0.025 and -0.0736; with Torsin-1A (Homo sapiens) [17] it was 1.19 and 0.429. Also, the composite z-score is 1.5 and -0.0197 with Torsin-1A (Homo sapiens) [18]; 0.801 and -0.436 in test [19]. In addition, the z-score is -0.102 and 0.13 in test [7]; 0.534 (inactive) and -0.0047 (inactive) in [9]; -0.318 (inactive) and -2.15 (inactive) in test [11]; 0.281 (inactive) and 0.139 (inactive) in test [12]; -0.574 (inactive) and -0.415 (inactive) in test [13]; -0.0531 (inactive) and -0.545 (inactive) in test [14].
In the case of `COC(=O)C1=C(C)N(Cc2ccccc2)C2=C3C(=O)N(C)C(=O)[C@@H]3[C@@](O)(C(=O)OC)C(=O)N2[C@@H]1c1ccccc1`, the composite z-score was 0.21 and -0.0385 in test [1]; 0.311 and 0.614 in test [2]; 0.128 and 0.276 in [3]; 0.269 and 0.335 in test [4]; 0.355 and 0.223 in test [5]; 0.55 and 0.24 in test [6]. In addition, the composite z-score with Lefty1 was -0.0227 and 0.627; in test [8], 0.129 and -0.0358; in [10] it was 0.147 and 0.126; in test [15], 0.378 and 0.131; in test [16] it was 0.038 and 0.0173; with Torsin-1A (Homo sapiens) [17] it was 0.154 and 0.161. Besides, the composite z-score was 0.491 and 0.207 in the test with Torsin-1A (Homo sapiens) [18]; -0.004 and 0.436 in [19]. In addition, the z-score in test [7] is 0.286 and 0.239; in [9], -0.598 (inactive) and -2.38 (inactive); in [11] it was 0.961 (inactive) and -0.294 (inactive); in [12], -0.153 (inactive) and -0.448 (inactive); in test [13] it was 2.18 (inactive) and 0.992 (inactive); in test [14], -0.152 (inactive) and -0.755 (inactive).
`C=CCN(CCCC)C(=O)C1N(C(C)(C)CO)C(=O)C2C(C(=O)O)C3C=CC21O3` (stereo not given): the composite z-score in [1] is -0.767 and -0.57; in [2], -1.26 and -1.35; in [3], -0.909 and -1.23; in [4], -4.07 and -1.59; in test [5] it was -2.17 and -2.38; in test [6] it was -1.42 and -1.18. Besides, the composite z-score in the test with Lefty1 is -1.93 and -1.64; in test [8], -0.788 and -0.799; in [10] it was -1.3 and -0.176; in [15], -1.54 and -1.29; in test [16] it was -0.208 and -0.157; with Torsin-1A (Homo sapiens) [17] it was -2.92 and -2.18. Also, the composite z-score was -2.77 and -2.67 in the test with Torsin-1A (Homo sapiens) [18]; -1.07 and -0.475 in test [19]. The z-score was -0.628 and -0.501 in [7]; 1.12 (inactive) and 0.853 (inactive) in [9]; 0.194 (inactive) and -0.11 (inactive) in test [11]; 0.264 (inactive) and 1.42 (inactive) in [12]; -0.627 (inactive) and -0.611 (inactive) in [13]; -0.414 (inactive) and -0.388 (inactive) in [14].
In the case of `COC(=O)[C@@]1(Cc2ccc(OC)cc2)[C@H]2c3cc(C(=O)N(C)C)n(Cc4ccc(O)c(OC)c4)c3C[C@H]2CN1C(=O)c1ccccc1`, the composite z-score in test [1] is 1.8 and 2.3; in [2] it was 1.24 and 1.21; in test [3], 0.529 and 0.379; in test [4] it was 0.0218 and 0.962; in [5] it was 0.231 and 0.715; in [6], -0.913 and -0.134. Also, the composite z-score in the test with Lefty1 is -0.268 and -0.542; in test [8], 1.39 and 0.989; in test [10], 0.0905 and 0.294; in [15] it was 1.09 and 0.758; in test [16], 0.293 and 0.714; with Torsin-1A (Homo sapiens) [17], 0.934 and 0.0765. The composite z-score was 0.692 and 0.318 with Torsin-1A (Homo sapiens) [18]; 1.02 and -0.291 in test [19]. Also, the z-score in test [7] was 1.73 and 1.22; in test [9] it was 1.75 (inactive) and 1.08 (inactive); in test [11], -1.03 (inactive) and -2.86 (inactive); in [12], 0.209 (inactive) and 0.769 (inactive); in test [13], 0.583 (inactive) and 0.197 (inactive); in test [14], 0.217 (inactive) and -0.742 (inactive).
